Compounds without any hit were thinned out: in the full panel of roughly 79,000, 15% have a hit. Unmarked numbers belong to inactive results. Calls of active or inactive are those of the source. Rule as the data show it: active = growth inhibition above about 70%; inactive = the rest.
Columns and labels:
[1] = NCI Yeast Anticancer Drug Screen. Data for the rad50 strain (AID 155);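 also: 0% = growth of vehicle-only cultures of the same strain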; details: S. cerevisiae rad50 strain growth inhibition, hits give high values
How it was run: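 Inhibition values express reduced yeast growth in compound-treated cultures relative to vehicle-treated controls.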

[2] = NCI Yeast Anticancer Drug Screen. Data for the mec2-1 strain (AID 157); details: S. cerevisiae mec2-1 strain, hits give high values
How it was run: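 Yeast mec2-1 mutant treated with compound. Readout: growth inhibition vs vehicle controls.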

[3] = NCI Yeast Anticancer Drug Screen. Data for the sgs1 mgt1 strain (AID 161);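 also: 0% = growth of cultures given vehicle only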; details: S. cerevisiae sgs1 mgt1 strain, hits give high values
How it was run: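 Read-out: growth inhibition vs vehicle controls. Cells: mutant yeast strain deficient in DNA damage repair.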

[4] = NCI Yeast Anticancer Drug Screen. Data for the cln2 rad14 strain (AID 165);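 also: 0% = growth equal to vehicle treated cultures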; details: S. cerevisiae cln2 rad14 strain, hits give high values
How it was run: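 cln2 rad14 yeast strain; compound exposure; growth inhibition read vs vehicle controls.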

[5] = NCI Yeast Anticancer Drug Screen. Data for the bub3 strain (AID 167); details: S. cerevisiae bub3 mutant strain, hits give high values
How it was run: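 Steps: expose the mutant yeast strain to compound; grow alongside vehicle-treated cultures; measure growth; express inhibition against the vehicle cultures.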

[6] = NCI Yeast Anticancer Drug Screen. Data for the mlh1 rad18 strain (AID 175); details: S. cerevisiae mlh1 rad18 strain growth inhibition, hits give high values
How it was run: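 Yeast w/ defined DNA-repair lesions; compound exposure; growth vs vehicle controls → % inhibition.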

[7] = at 5.0 µM (retest, dose inferred, filed as 0.5)
[8] = at 50.0 µM (retest, dose inferred, filed as 5.0)

SMILES | growth inhibition [1, 7] | growth inhibition [1, 8] | growth inhibition ([1]; at 50.0 µM) | growth inhibition [2, 7] | growth inhibition [2, 8] | growth inhibition ([2]; at 50.0 µM) | growth inhibition [3, 7] | growth inhibition [3, 8] | growth inhibition ([3]; at 50.0 µM) | growth inhibition [4, 7] | growth inhibition [4, 8] | growth inhibition ([4]; at 50.0 µM) | growth inhibition [5, 7] | growth inhibition [5, 8] | growth inhibition ([5]; at 50.0 µM) | growth inhibition [6, 7] | growth inhibition [6, 8] | growth inhibition ([6]; at 50.0 µM)
CN(C)CCCN1c2cc(Cl)ccc2Sc2ccc3ccccc3c21 | 3% | 98% (active) | 99.3% (active) | 3% | 99% (active) | 99.3% (active) | 3% | 99% (active) | 99.2% (active) | 2% | 96% (active) | 98.6% (active) | 5% | 96% (active) | 99.5% (active) | 28% | 98% (active) | 99.3% (active)
CCCCCCCCN/N=C(/C)CCCCCO | -6% | 4% | -14.2% | 4% | 9% | -11.8% | 1% | 1% | -12.7% | -67% | -2% | 22.8% | 1% | -80% | 15.9% | -1% | -12% | -23.6%
O=CC(O)CN1CCCC1 (stereo not given) | -2% | 11% | 49.6% | 0% | 14% | 53.2% | 2% | 8% | 87.7% (active) | -4% | 6% | 96.8% (active) | -4% | 25% | 12.7% | 1% | 16% | 92.9% (active)
Cc1c(N)nc(C2CC(=O)N2CC(N)C(N)=O)nc1C(=O)NC(C(=O)NC(C)C(O)C(C)C(=O)NC(C(=O)NCCc1nc(-c2nc(C(=O)NCCCNC3CCCC3)cs2)cs1)C(C)O)C(OC1OC(CO)C(O)C(O)C1OC1OC(CO)C(O)C(OC(N)=O)C1O)c1cnc[nH]1 (stereo not given) | 98% (active) | 99% (active) | 92.2% (active) | 97% (active) | 99% (active) | 93.3% (active) | 96% (active) | 98% (active) | 93.5% (active) | 93% (active) | 97% (active) | 88.3% (active) | 97% (active) | 98% (active) | 93.5% (active) | 98% (active) | 99% (active) | 92% (active)
O=c1cc(-c2ccccc2)oc(-c2ccccc2)c1 | -152% | -105% | 82.4% (active) | -55% | -50% | 19.4% | -71% | -59% | 11% | -68% | -82% | -20.1% | -68% | -56% | 20% | -123% | -103% | 43.6%
O=C1CCS(=O)(=O)c2ccccc21 | 21% | 100% (active) | 91.2% (active) | -2% | 99% (active) | 65.4% | 24% | 99% (active) | 57.7% | 3% | 94% (active) | 36.9% | 34% | 99% (active) | 33.4% | 36% | 99% (active) | 64%
Cc1ccc(O)c(C(c2ccc([N+](=O)[O-])cc2)c2cc(C)ccc2O)c1 | 68% | 95% (active) | 91.2% (active) | 90% (active) | 98% (active) | 92.9% (active) | 51% | 57% | 39% | 73% (active) | 53% | 89.7% (active) | 93% (active) | 52% | 90.9% (active) | 84% (active) | 96% (active) | 91.3% (active)
CCCCCCCCCCCCNC(=O)NCC(OCC)OCC | -3% | 96% (active) | 89.3% (active) | 2% | 97% (active) | 91.5% (active) | 13% | 95% (active) | 92.3% (active) | 28% | 95% (active) | 83.3% (active) | 12% | 97% (active) | 91.8% (active) | -19% | 96% (active) | 90.3% (active)
COc1ccccc1C1C2=C(COC2=O)OC(C)(C)Oc2cc3c(cc21)OCO3 (stereo not given) | 22% | 96% (active) | 75.8% (active) | -13% | 96% (active) | 85.1% (active) | 16% | 96% (active) | 86.3% (active) | 35% | 95% (active) | 87.3% (active) | -22% | 97% (active) | 89.7% (active) | 15% | 96% (active) | 88% (active)
O=C(O)c1ccccc1-c1c2cc([N+](=O)[O-])c(=O)c(Br)c-2oc2c(Br)c(O)c([N+](=O)[O-])cc12 | 27% | 91% (active) | 77.5% (active) | 29% | 93% (active) | 82.1% (active) | 25% | 66% | 62% | 34% | 66% | 88.5% (active) | 32% | 75% (active) | 66.5% | 42% | 96% (active) | 72.1% (active)
COC(=O)c1ccc2c(c1)C(O)NC(=O)O2 (stereo not given) | 16% | 97% (active) | 98.5% (active) | 15% | 97% (active) | 98% (active) | 15% | 98% (active) | 98.9% (active) | 18% | 98% (active) | 98.5% (active) | 3% | 95% (active) | 98.6% (active) | 21% | 97% (active) | 98.5% (active)
CCOc1ccc2c(ccc(/C=C\c3cc(C)c4cccnc4c3O)[n+]2C)c1 | 91% (active) | 92% (active) | 87.3% (active) | 81% (active) | 91% (active) | 89.2% (active) | 87% (active) | 93% (active) | 90% (active) | 67% | 87% (active) | 86.8% (active) | 59% | 91% (active) | 82.8% (active) | 95% (active) | 93% (active) | 89% (active)
COc1ccc2cc(C(=O)CCCC(C)C(=O)O)ccc2c1 (stereo not given) | 0% | -9% | 74.6% (active) | -9% | -11% | -7.85% | 0% | 38% | 2.85% | -3% | -22% | -48% | -4% | -9% | 3.55% | -12% | -4% | 2.95%
CCN(CC)CCOc1c(Cl)c(Cl)c(Cl)c(Cl)c1Cl | 23% | 62% | 71.7% (active) | 15% | 77% (active) | 57.5% | 20% | 88% (active) | 86.8% (active) | -1% | 80% (active) | 48.5% | 1% | 56% | 64.2% | 7% | 80% (active) | 71.8% (active)
O=C(O)C(Cc1ccc(O)cc1)NC(=O)N(c1ccccc1)c1ccccc1 (stereo not given) | 0% | 38% | 17.2% | -11% | 52% | 25.1% | -205% | 79% (active) | 30.8% | 3% | 39% | 61.6% | 2% | 28% | 19% | -4% | 74% (active) | 28.5%
CSc1ncc2c(n1)-c1ccccc1OC2NC1CC1 (stereo not given) | 24% | 22% | 71.5% (active) | 18% | 16% | 62.5% | 17% | 20% | 11.3% | 26% | 27% | -2.85% | 24% | 28% | 14.6% | 18% | 12% | -7.35%
Clc1ccc(OCCC(Cn2ccnc2)c2ccc(Cl)cc2Cl)c(Cl)c1 (stereo not given) | 94% (active) | 98% (active) | 66% | 91% (active) | 99% (active) | 55.9% | 94% (active) | 98% (active) | 58.2% | 86% (active) | 97% (active) | 64% | 93% (active) | 98% (active) | 48.1% | 90% (active) | 98% (active) | 55.7%
OC(CBr)C[n+]1cccc2cc(Cl)ccc21 (stereo not given) | 6% | 5% | -40% | 1% | 3% | -13.4% | -1% | 9% | -28.6% | -1% | -6% | 39.8% | -1% | 6% | 2.8% | 2% | -2% | -5.8%
Cc1ccc(Nc2nc3c(s2)C(=O)c2ccccc2C3=O)c(C)c1 | 28% | 99% (active) | 98.7% (active) | 33% | 99% (active) | 99.5% (active) | 18% | 99% (active) | 99.2% (active) | 7% | 98% (active) | 98.9% (active) | 50% | 99% (active) | 99.5% (active) | 30% | 98% (active) | 97.8% (active)
Cc1[nH]c2c(C)cccc2c1C1Cc2ccccc2N1 (stereo not given) | 3% | 99% (active) | 98.4% (active) | -1% | 99% (active) | 98.8% (active) | -12% | 98% (active) | 98.8% (active) | -5% | 98% (active) | 98.5% (active) | 6% | 98% (active) | 98.7% (active) | 4% | 98% (active) | 98.2% (active)
